NPR1 activator: GC-A stimulated cGMP production enhancers – HEK293 GC-A cells, cGMP TR-FRET, EC30 ANP, primary screen; Atrial natriuretic peptide receptor 1 (Homo sapiens), P16066; 0% at EC30 ANP, 100% saturating ANP; activation, % at 10 µM; 370,000 tested, 0.14% active; in the data active = activation above about 40%
Target sequence (P16066 whole entry, looked up): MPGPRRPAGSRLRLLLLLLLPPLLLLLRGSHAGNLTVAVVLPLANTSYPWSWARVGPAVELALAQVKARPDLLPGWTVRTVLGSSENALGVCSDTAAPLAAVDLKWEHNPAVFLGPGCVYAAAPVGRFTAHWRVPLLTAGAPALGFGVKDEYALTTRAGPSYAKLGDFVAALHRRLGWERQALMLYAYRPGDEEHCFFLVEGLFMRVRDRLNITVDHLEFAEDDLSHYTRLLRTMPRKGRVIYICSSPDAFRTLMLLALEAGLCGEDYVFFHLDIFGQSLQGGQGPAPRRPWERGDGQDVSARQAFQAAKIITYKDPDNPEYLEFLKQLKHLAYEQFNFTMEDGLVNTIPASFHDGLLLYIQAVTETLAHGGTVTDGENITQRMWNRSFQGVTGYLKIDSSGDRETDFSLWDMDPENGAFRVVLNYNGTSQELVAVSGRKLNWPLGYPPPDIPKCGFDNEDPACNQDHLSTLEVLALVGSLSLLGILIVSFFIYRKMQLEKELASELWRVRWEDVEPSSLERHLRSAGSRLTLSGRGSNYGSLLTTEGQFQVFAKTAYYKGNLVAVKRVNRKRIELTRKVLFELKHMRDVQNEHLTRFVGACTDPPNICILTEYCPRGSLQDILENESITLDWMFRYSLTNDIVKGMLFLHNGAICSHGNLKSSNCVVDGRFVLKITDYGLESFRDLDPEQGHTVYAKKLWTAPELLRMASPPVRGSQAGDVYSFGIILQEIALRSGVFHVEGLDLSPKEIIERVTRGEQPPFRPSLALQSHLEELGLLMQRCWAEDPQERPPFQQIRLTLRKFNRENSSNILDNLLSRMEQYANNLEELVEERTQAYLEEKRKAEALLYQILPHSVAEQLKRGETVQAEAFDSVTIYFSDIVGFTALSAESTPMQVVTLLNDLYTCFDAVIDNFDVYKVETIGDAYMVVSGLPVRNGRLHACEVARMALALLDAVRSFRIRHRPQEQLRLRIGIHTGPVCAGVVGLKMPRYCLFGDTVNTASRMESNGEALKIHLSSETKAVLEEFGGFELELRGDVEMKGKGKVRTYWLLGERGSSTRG
GC-B act: human GC-B receptor activators, primary screen, HEK293 GC-B cells, cGMP TR-FRET, EC30 CNP; 370,000 tested, 0.11% active; activation, % at 10 µM; Atrial natriuretic peptide receptor 2 (Homo sapiens), P20594; AID 1920062, 2024; 0% at EC30 CNP, 100% saturating CNP;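 active = activation at 10 µM reaching about 35% in either raw or pattern-adjusted values, limit read from the data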
Neddyl block: inhibitors of cullin neddylation, primary screen, biochemical, TR-FRET, uHTS, NAE and Ubc12; NEDD8-conjugating enzyme Ubc12 (Homo sapiens) + NEDD8-activating enzyme E1 regulatory …; inhibition, % at 25 µM; 360,000 tested, 0.58% active; AID 651699, 2012; in the data active = inhibition above about 36%
NadD block: inhibitors of S. aureus NadD, primary screen, biochemical, colorimetric, uHTS; Nicotinate-nucleotide adenylyltransferase NadD (Staphylococcus aureus N315); purified NadD enzyme, colorimetric absorbance read-out; inhibition, % at 20 µM; 360,000 tested, 0.78% active; in the data active = inhibition above about 26%
NadD conf: inhibitors of S. aureus NadD, confirmation, biochemical, colorimetric, single concentration | shares compounds with NadD block | purified S. aureus NadD, colorimetric enzyme assay | inhibition, % at 20 µM | 2,000 tested, 13% active; in the data active = inhibition mostly above about 42%, no sharp cut-off; inactive = mostly below about 42%
Hits are given with their value; 0 = inactive; - = no result shown; ! = not active in a repeat. Compounds with a hit are over-represented: about 1.5% of the library has one in this group of screens.

SMILES	NPR1 activator	GC-B act	Neddyl block	NadD block	NadD conf
Cc1ccc(C)c(OCC(=O)Nc2c(C)n(C)n(-c3ccccc3)c2=O)c1	0	0	0	0	-
CC(C)C[C@H]1CN([C@@H](CC(C)C)CN2CCC[C@@H]2CN2C(=S)NC[C@@H]2Cc2ccc(O)cc2)C(=S)N1CC1CCCCC1	0	0	0	30	0
O=C1c2ccccc2C(=O)N1CCc1c(-c2[nH]c3ccccc3c2CCN2C(=O)c3ccccc3C2=O)[nH]c2ccccc12	0	0	0	31	0
O=S1(=O)CC2c3ccccc3CCN2CN1CCc1ccccc1 (configuration not stated)	0	0	-	-	-
O=C1c2ccccc2C(Nc2cccnc2)N1Cc1ccc2c(c1)OCO2 (configuration not stated)	0	0	0	0	-
CC(C)C[C@@H](CN1CCC[C@H]1CN1C(=O)C(=O)NC[C@@H]1Cc1ccc(O)cc1)N1C[C@H](Cc2ccc(O)cc2)N(CC2CCCCC2)C(=O)C1=O	0	0	0	32	0
O=C(O)c1cccc(NC(=S)NC(=O)c2ccc(-c3ccc(Cl)cc3)o2)c1	0	0	0	38	0
COc1ccc2[nH]c(=O)c(C(c3nnnn3C3CCCCC3)N3CCN(C)CC3)cc2c1 (configuration not stated)	0	0	-	0	-
Cc1csc(SCC(=O)Nc2ccccc2C)n1	0	0	0	0	-
C[C@@H]1CCCCO[C@H](CN(C)C(=O)Nc2ccc(C(F)(F)F)cc2)[C@@H](C)CN([C@H](C)CO)C(=O)c2cc(NC(=O)c3ccncc3)ccc2O1	0	0	0	35.0	0
C[C@H]1[C@@H](NC(=O)C#Cc2ccccc2)CC[C@@]23CCCN2C(=O)CCC[C@@H]13	0	0	-	-	-
O=C(O)c1cccc(NC(=S)N/N=C/c2ccccc2OCc2cccc(Br)c2)c1	0	0	0	50.8	71.7
O=C(N[C@@H](Cc1ccccc1)C(=O)OCc1ccccc1)c1nc[nH]c1C(=O)N1CCN(c2ccccc2)CC1	0	0	0	30	0
Cc1ccc(C(=O)Nc2sc3c(c2C(=O)O)CCCCC3)o1	0	0	-	0	-
Oc1c(I)cc(I)c2cccnc12	0	0	0	46	0
O=C(CN1CCCCC1)Nc1nnc(-c2ccc([N+](=O)[O-])cc2)s1	0	0	0	33.5	0
CN(Cc1ccccc1)C(=O)c1cccc(NC(=O)Cc2cccc(NC(=O)C3CCN(C(=O)CCc4ccccc4)CC3)c2)c1	0	0	-	-	-
O=C(Cc1c[nH]c2ccccc12)Nc1ccc(Nc2cccnc2)c(-c2ccc(OC(F)(F)F)cc2)c1	0	0	-	-	-
COC(=O)C1=C(C)N(C)C(=NCc2ccc3c(c2)OCO3)NC1c1ccc(C(F)(F)F)cc1 (configuration not stated)	0	0	-	-	-
CC1(C)CC(=O)C2=C(C1)c1c(ccc3ccccc13)NC2c1ccc(OCC(=O)O)cc1 (configuration not stated)	0	0	-	0	-
CCc1ccccc1N(CC(=O)NCc1ccco1)C(=O)c1snc(C(N)=O)c1N	0	0	39	0	-
CC(C)n1c(-c2ccc(C(C)(C)C)cc2)n[nH]c1=S	0	0	0	29	0
COc1ccc(/C=C/C(=O)c2nc3ccccc3n2CC(=O)c2ccc(OC)cc2)cc1	0	0	0	30.0	0
O=c1[nH]c(C2CCN(S(=O)(=O)/C=C/c3ccccc3)CC2)nc2c1nnn2Cc1ccc(F)cc1	0	0	0	35.1	0
Cc1ccc(NC(=O)N2CCC(N(C)CCC(C)C)CC2)cc1F	0	0	-	-	-
SMILES	NPR1 activator	GC-B act	Neddyl block	NadD block	NadD conf
COc1cc2c(cc1[N+](=O)[O-])-c1ccc([N+](=O)[O-])cc1C2	0	0	0	0	-
Cc1cccc(C)c1-n1nnnc1C(c1ccnc2ccccc12)N(Cc1ccccc1)Cc1ccccc1 (configuration not stated)	0	0	0	32.5	0
COc1ccc(/C=N/NC(=O)c2cccnc2)c2ccccc12	0	0	0	0	-
C=CCn1c(COc2ccc(C)cc2)nnc1SCC(=O)Nc1ccc(Oc2ccccc2)cc1	0	0	-	-	-
N#C/C(=C\c1ccc(-c2ccc([N+](=O)[O-])cc2)o1)C(=O)Nc1nc(-c2cccs2)cs1	0	0	0	40.1	0
CCOc1cc(CN2CCc3c([nH]c4ccccc34)C2)ccc1OC	0	0	0	0	-
CC(=O)Nc1ccc(C(/C=C/c2ccccc2)Cc2ccccc2)cc1 (configuration not stated)	0	0	-	-	-
Cc1cc2c(c(=O)o1)[C@@]1(C(=O)N(C)c3cccc(Br)c31)C1=C(CCCC1=O)O2	0	0	-	-	-
N#CCSc1nc2ccc(N3CCCCC3)cc2c(=O)n1Cc1ccccc1	0	0	0	41.1	0
S=C(Nc1ccc(I)cc1)OC1CCC12CCC(c1ccccc1)CC2 (configuration not stated)	0	0	-	-	-
O=c1[nH]c(C2CCN(S(=O)(=O)c3ccc(C(F)(F)F)cc3)CC2)nc2c1nnn2Cc1cccc(F)c1	0	0	0	31.3	0
COCCn1c(SCc2nc3scc(-c4ccc(Cl)cc4)c3c(=O)[nH]2)nnc1-c1cccc(C)c1	0	0	0	33	0
Clc1ccc2nc(-c3ccccc3)cn2c1	0	0	0	0	-
C[C@@H]1CCCCO[C@H](CN(C)S(=O)(=O)c2ccc(F)cc2)[C@@H](C)CN([C@H](C)CO)C(=O)c2cc(NC(=O)Nc3ccc(C(F)(F)F)cc3)ccc2O1	0	0	0	35.0	0
CCOC(=O)CC(=O)CSc1nc(-c2ccc3c(c2)OCO3)cc(C(F)(F)F)c1C#N	0	0	0	0	-
COc1cc(OC)cc(-c2c(-c3cccs3)c3cc(-c4ccn[nH]4)ccc3n2C)c1	0	0	0	37.7	0
COc1ccc2ccccc2c1CN1CCN(c2ncc(Cc3ccccc3)cn2)CC1	0	0	-	-	-
O=C(Nc1ccc(Oc2ccc(NC(=O)Nc3ccc([N+](=O)[O-])cc3)cc2)cc1)Nc1ccc([N+](=O)[O-])cc1	0	0	0	32	0
Cc1cc(C)c2oc(C(=O)Nc3ccc(S(=O)(=O)Nc4nccs4)cc3)cc(=O)c2c1	0	0	0	0	-
Cc1ccc(C)c(Cn2nnc3c(=O)[nH]c(C4CCN(S(=O)(=O)c5ccc(S(=O)(=O)NC6CC6)cc5)CC4)nc32)c1	0	0	0	0	-
CC[C@H]1C=C[C@@H](C(=O)NS(=O)(=O)c2ccc(C)cc2)N(C(C)=O)C1	0	0	-	-	-
COC(=O)[C@]12C[C@H](CC(=O)NCc3ccc(C)o3)C(=O)N(CCc3ccc(OC)c(OC)c3)C1=C[C@H](C(C)C)O[C@@H]2C1CC1	0	0	-	-	-
Cc1ccc(C)c(N2CCN(S(=O)(=O)c3ccc4[nH]c(=O)c(=O)[nH]c4c3)CC2)c1	0	0	0	32.1	53.5
